According to PubChem BioAssay (NCI):
About 79,000 compounds went through this panel and 15% of them were active in at least one assay; those are over-represented in the sample as a whole. Unmarked numbers belong to inactive results. Calls of active or inactive are those of the source. Rule as the data show it: active = growth inhibition above about 70%; inactive = the rest.

Experiments:
[1] = NCI Yeast Anticancer Drug Screen. Data for the rad50 strain (AID 155);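 also: 0% = growth of vehicle-only cultures of the same strain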; settings: S. cerevisiae rad50 strain growth inhibition, active compounds read high
Summary of the method: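 Compounds were tested on a yeast strain with an engineered DNA damage repair alteration; the reported value is growth inhibition normalised to vehicle treatment.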

[2] = NCI Yeast Anticancer Drug Screen. Data for the mec2-1 strain (AID 157); settings: S. cerevisiae mec2-1 strain, active compounds read high
Summary of the method: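 Each compound was tested on mec2-1 yeast, a strain altered in DNA damage repair or cell cycle control. Growth inhibition is reported relative to vehicle.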

[3] = NCI Yeast Anticancer Drug Screen. Data for the sgs1 mgt1 strain (AID 161);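 also: 0% = growth of cultures given vehicle only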; settings: S. cerevisiae sgs1 mgt1 strain, active compounds read high
Summary of the method: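 Test agents were incubated with a DNA-repair-mutant yeast strain. Growth was then read and compared against vehicle-treated controls.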

[4] = NCI Yeast Anticancer Drug Screen. Data for the cln2 rad14 strain (AID 165);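 also: 0% = growth equal to vehicle treated cultures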; settings: S. cerevisiae cln2 rad14 strain, active compounds read high
Summary of the method: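 Test compounds were added to cln2 rad14 yeast cultures; inhibition of growth was then determined by comparison with vehicle treatment.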

[5] = NCI Yeast Anticancer Drug Screen. Data for the bub3 strain (AID 167); settings: S. cerevisiae bub3 mutant strain, active compounds read high
Summary of the method: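 Growth of a checkpoint-deficient yeast mutant is measured after compound exposure. Values represent inhibition relative to vehicle.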

[6] = NCI Yeast Anticancer Drug Screen. Data for the mlh1 rad18 strain (AID 175); settings: S. cerevisiae mlh1 rad18 strain growth inhibition, active compounds read high
Summary of the method: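 Inhibition values reflect reduced growth of mutant yeast versus vehicle-treated controls following compound exposure; the mutations affect DNA damage repair.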

[7] = at 5.0 µM (retest, dose inferred, filed as 0.5)
[8] = at 50.0 µM (retest, dose inferred, filed as 5.0)

Row | Structure (SMILES) | growth inhibition [1, 7] [%] | growth inhibition [1, 8] | growth inhibition ([1]; at 50.0 µM) | growth inhibition [2, 7] [%] | growth inhibition [2, 8] | growth inhibition ([2]; at 50.0 µM) | growth inhibition [3, 7] [%] | growth inhibition [3, 8] | growth inhibition ([3]; at 50.0 µM) | growth inhibition [4, 7] [%] | growth inhibition [4, 8] | growth inhibition ([4]; at 50.0 µM) | growth inhibition [5, 7] | growth inhibition [5, 8] | growth inhibition ([5]; at 50.0 µM) | growth inhibition [6, 7] | growth inhibition [6, 8] | growth inhibition ([6]; at 50.0 µM)
1 | O=C(c1ccccc1)c1ccc(O)cc1O | -5 | 49% | 85% (active) | -10 | 24% | 84.5% (active) | -5 | 15% | 88.5% (active) | -4 | 2% | 26.4% | -26% | -17% | 58.9% | -9% | 12% | 72.1% (active)
2 | N=Nc1c(OC(=O)Nc2ccccc2)[nH]c2ccccc12 | -3 | 67% | 8.65% | 20 | 63% | -6.3% | -1 | 69% | 13.8% | 9 | 40% | 63.9% | 1% | 84% (active) | 31.9% | -3% | 85% (active) | 71.5% (active)
3 | COP(=O)(OC)/C(=C/c1cn(C(c2ccccc2)(c2ccccc2)c2ccccc2)cn1)NC=O | 5 | 16% | 2.1% | 2 | -5% | 60.7% | -4 | 41% | 79.9% (active) | 1 | 14% | 0.6% | 0% | 9% | -1.7% | -12% | 40% | 39.2%
4 | COC(=O)c1ccc(C)cc1CC1Cc2cc(C)ccc2C1=O (stereo not given) | 5 | 54% | 36.1% | -21 | 56% | 56.1% | -31 | 68% | 73.9% (active) | 21 | 53% | 71.8% (active) | -34% | 49% | 64.2% | -12% | 85% (active) | 70.7% (active)
5 | CC1(C)C=CC2=C(O1)C(=O)c1ccccc1C2=O | 9 | 76% (active) | 39.6% | 8 | 77% (active) | -0.85% | 18 | 88% (active) | 73.2% (active) | -7 | 12% | 6.9% | 67% | 95% (active) | 48.4% | 16% | 89% (active) | 44.5%
6 | CCOC(=O)/C(=C\c1ccc(Cl)cc1)C(C)=O | 31 | 98% (active) | 93.2% (active) | 49 | 99% (active) | 94.5% (active) | 33 | 98% (active) | 93.3% (active) | 29 | 98% (active) | 92% (active) | 79% (active) | 99% (active) | 92.2% (active) | 79% (active) | 98% (active) | 91.5% (active)
7 | CC(=O)OC1=CC2=CCC3C(CCC4(C)C(C(C)=O)CCC34)C2(C)CC1 (stereo not given) | -12 | 0% | -5.65% | -6 | 7% | 10.9% | -6 | 8% | 7.35% | -6 | -13% | 39.8% | -11% | -14% | -1.15% | -4% | -11% | 11.3%
8 | N#CC1=C(N)OC(c2ccccc2)=C(C#N)C1c1ccccc1[N+](=O)[O-] (stereo not given) | 5 | 5% | -8.2% | 9 | 8% | 38.1% | 12 | -8% | 22.7% | 11 | 5% | 72.5% (active) | -1% | -4% | 39.1% | 2% | 7% | 23.3%
9 | COc1cccc(C2c3cc4c(cc3OC(N3CCCC3)C2c2ccccc2)OCO4)c1O (stereo not given) | 24 | 98% (active) | 8.35% | 19 | 99% (active) | 13% | -2 | 95% (active) | 29.4% | -7 | 96% (active) | 13.2% | 6% | 95% (active) | 26.4% | 18% | 98% (active) | 32.2%
10 | OC1c2ccccc2C2(O)C1C(c1ccccc1)C(c1ccccc1)C2(O)c1ccccc1 (stereo not given) | 32 | 95% (active) | 96.7% (active) | -1 | 97% (active) | 97% (active) | 25 | 96% (active) | 98% (active) | -4 | 94% (active) | 95.1% (active) | -1% | 95% (active) | 94.8% (active) | 30% | 94% (active) | 95.7% (active)
